Hsp70 act = Hsp70 transcriptional activation, primary screen; HeLa Hsp70 promoter luciferase reporter, luminescence; scaled: vehicle 0, proteasome-inhibitor control 100%; activation, % at 10 µM; hit rate 0.04% among 200,000; AID 1203;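 active = activation above the mean across all tested compounds plus 3 SD, cutoff set per campaign, cut at about 5.5% in these data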
TNF death inh = inhibitors of TNF-alpha induced necroptosis in Jurkat FADD-/- cells; hit rate 0.068% among 220,000; AID 463075; activation (protection from cell death), % at 10 µM; Jurkat FADD-/- TNF necroptosis rescue, ATP luminescence, 24 h; 0 = TNF only, 100 = no-TNF cells;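 active = activation, meaning protection from cell death, of at least 50% relative to plate controls; inactive = activation below 50%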;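 note: necroptosis triggered by 40 ng/mL TNF-alpha added together with compound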
zVAD death inh = blocks zVAD induced death of L929 cells; AID 1377; L929 zVAD necroptosis rescue, ATP luminescence, 24 h; with zVAD 60 µM; viability rescue, % at 10 µM; hit rate 0.38% among 220,000;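 active = activation, scaled between plate controls, above about 75%, limit read from the data; inactive = activation under that limit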
HSF-1 act = increases HSF-1 driven luciferase reporter signal. hit rate 1.7% among 300,000. NIH3T3-HGL HSF-1 luciferase reporter, MG132, 8 h; 100% = twice DMSO control signal. activation, % at 9 µM. AID 504408;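 active = mean replicate activation of at least 50% with a set share of replicates each reaching 50%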
Numbers stand for hits; . = inactive; / = no result given. Only some compounds are listed: those with a hit (about 1.9% of all), similar ones and a draw of the others.

SMILES	Hsp70 act	TNF death inh	zVAD death inh	HSF-1 act
O=[N+]([O-])/C=C\c1ccc(N2CCCC2)c(F)c1	.	.	.	79
CN1CCN(C(=O)CSc2nc(-c3cccs3)ccc2C#N)CC1	.	.	.	.
C=CCN(c1ccccc1C(=O)NCC(=O)O)S(=O)(=O)c1ccccc1C	/	.	.	.
CC(=O)Nc1ccccc1N(C)S(=O)(=O)c1ccc(C)cc1	.	.	.	.
Cc1cc(C)n(S(=O)(=O)/C=C/c2ccccc2)n1	.	.	.	54.3
Cc1c(C(=O)N2CCCCC2)c(S(=O)(=O)NCc2ccc(Cl)cc2)c(C)n1C	/	/	/	.
N#CC1=C(N)NC(SCC(=O)O)=C(C#N)C12CCCC2	.	.	.	.
Cc1ccc(C(=O)NC(=S)Nc2cccnc2Cl)cc1	/	/	/	65
O=C(/C=N/NC(=O)c1ccccc1Br)c1ccccc1	.	.	.	58.7
COc1cc(OC)c(NS(=O)(=O)c2ccc3c(c2)NC(=O)CO3)cc1Cl	/	/	/	.
Cc1ccc(-n2ncc3c(SCC(N)=O)ncnc32)cc1C	/	/	/	67
CCOC(=O)N1CCN(S(=O)(=O)c2cc(OCC)ccc2OCC)CC1	.	.	.	.
Cc1ccc(O)c(C(=O)c2cnc3c(c2)c(-c2ccc(F)cc2)c(C#N)c(=O)n3C)c1	.	.	.	63.0
CCOC(=O)N1CCN(S(=O)(=O)c2cc(Cl)c(OC)cc2Cl)CC1	.	.	.	70
Brc1ccc(-c2nnc(Cc3ccccc3)o2)cc1	/	.	.	56
CCOC(=O)c1c(NC(=O)CSc2nnc(CNc3ccc(Cl)cc3)o2)sc(C)c1C	.	.	.	67
COC(=O)C1=C(C(=O)OC)[C@@H]2N(C)c3ccc(OC)cc3[C@@]23C[C@@H](C(=O)OC)N(C(=O)c2cc(C)oc2C)C3=N1	/	/	/	.
CC(=O)N1CCc2c(sc(NC(=O)c3ccc([N+](=O)[O-])o3)c2C#N)C1	.	.	.	.
O=C(/C=C/c1ccccc1)c1c[nH]c2ccccc12	/	.	.	111
CCn1c(=O)c([N+](=O)[O-])c(Cl)c2ccccc21	.	.	.	313.1
O=C(CSc1nnc(-c2ccccc2O)o1)Oc1ccc(OCc2ccccc2)cc1	.	.	.	.
CCOC(=O)c1cc2c(=O)n3ccccc3nc2n(Cc2ccco2)c1=NC(=O)c1ccc(OC)cc1	.	.	.	.
Cc1ccc(-c2cc(C(=O)N/N=C/c3ccccc3O)n[nH]2)o1	/	/	/	.
COc1cc(-c2nc3ccccn3c2/N=C/c2cc(OC)c(O)cc2Cl)ccc1O	.	.	.	.
O=[N+]([O-])c1ccc(N/N=C/c2c[nH]c3ccccc23)cc1	.	.	.	155.4
SMILES	Hsp70 act	TNF death inh	zVAD death inh	HSF-1 act
O=C(COc1ncnc2ccccc12)N1CCN(S(=O)(=O)c2ccc(Cl)cc2)CC1	.	.	.	.
COc1ccc(C(=O)N2CCCC(c3nc(-c4cccs4)no3)C2)cc1 (centres undefined)	.	.	.	59
Cc1cc(C(C)(C)C)cc(C)c1COC(=O)c1cccnc1	/	/	/	.
O=C1CC(C2CCCO2)C(=O)N1c1ccccc1 (centres undefined)	.	.	.	.
CC(=O)Nc1ccc(S(=O)(=O)Nc2ccc(S(=O)(=O)Nc3nccs3)cc2)cc1	/	/	/	.
CCCOc1ccc(OCCSc2ncccn2)cc1	.	.	.	72.4
COc1cccc(-c2nnc(SCc3nc4ccccc4s3)n2C)c1	.	.	.	64.1
Cc1ccc(CNC(=O)c2cn(C3CCCCC3)c(=O)c3c2c2ccccc2n3C)o1	.	.	.	79.3
O=C(Nc1ccc(N2CCOCC2)cc1)c1ccc([N+](=O)[O-])o1	/	/	/	145.9
CCOC(=O)CN1C(=O)/C(=C/c2cccc(Br)c2)Oc2ccccc21	/	/	/	.
CCOC(=O)C1=C(C)NC(=O)NC1c1ccc(N2CCC(c3ccccc3)=N2)cc1 (centres undefined)	.	.	.	67.0
COc1ccc(NC(=O)n2ncc3cc(Cl)ccc32)cc1OC	/	/	/	52.5
O=C(c1c(Cl)nc2sccn12)N1CCN(c2cccc(Cl)c2)CC1	.	.	.	.
CC(=O)N1N=C(c2ccc(Cl)cc2)OC1c1ccc(C(C)C)cc1 (centres undefined)	.	.	.	.
Cn1c(=O)[nH]c(=O)c2c1nc(N1CCN(c3cccc(Cl)c3)CC1)n2CCCc1ccccc1	.	.	.	.
Cc1cc(=O)n2nc(N3CCCC(C(=O)NCc4cccc(Br)c4)C3)sc2n1 (centres undefined)	/	/	/	.
CCOc1cc(/C=C\c2[nH]c(=O)[nH]c(=O)c2[N+](=O)[O-])ccc1OC(C)CC (centres undefined)	.	.	.	64
COc1ccc2c(c1)CCc1c(C(=O)N3CC4(C)CC3CC(C)(C)C4)noc1-2 (centres undefined)	.	.	.	84.2
Cc1ccc(C(=O)c2sc3nsc(C)c3c2N)cc1	.	.	.	61.3
CCOc1cccc(/C=C/c2ccc3cccc(O)c3n2)c1OC	/	/	/	143
Cc1ccc(-c2cc(C(=O)N/N=C/C(Br)=C/c3ccccc3)n[nH]2)o1	.	.	.	121
Cc1ccc(C)c(OCCC(=O)N2CCN(S(=O)(=O)c3cc(C)ccc3C)CC2)c1	/	/	/	.
Clc1ccc(C(c2nnnn2CCc2ccccc2)N2CCSCC2)cc1 (centres undefined)	.	.	.	.
Cc1ccc(NC(=O)Nc2cccc(C)n2)cc1	/	/	/	.
CCOC(=O)c1c(C)n(C)c2ccc(OCC(O)CNCCc3ccccc3)cc12 (centres undefined)	/	/	/	77
SMILES	Hsp70 act	TNF death inh	zVAD death inh	HSF-1 act
Cc1ccnc(NC(=O)c2cc([N+](=O)[O-])cc([N+](=O)[O-])c2)c1	.	.	.	.
COc1ccc(NC(=S)N2CCNC(=O)C2CC(=O)Nc2ccc(C)cc2)cc1 (centres undefined)	.	.	.	.
O=C(Nc1ccc(NC(=O)c2ccc([N+](=O)[O-])o2)cc1Cl)c1ccco1	/	/	/	161.5
CCOC(=O)COc1ccc(Br)cc1/C=C/c1[nH]c(=O)[nH]c(=O)c1[N+](=O)[O-]	.	.	.	85
CCCCCn1c(N2CCN(c3cccc(Cl)c3)CC2)nc2c1c(=O)[nH]c(=O)n2C	.	.	.	111
Cc1ccc(S(=O)(=O)N2c3ccccc3OCC2c2ccccc2)cc1 (centres undefined)	.	.	.	56.1
Cc1ccc2oc(C(=O)Nc3ccc(S(=O)(=O)Nc4ncccn4)cc3)c(C)c2c1	/	/	/	.
C=CCSc1nc2ccccc2n1C(=O)/C=C/c1ccc(OC)c(OC)c1	.	.	.	70.6
Cc1noc(C)c1COC(=O)c1ccccc1Oc1ccccc1	.	.	.	56.7
Cc1cnn(-c2cc(N/N=C/c3cccc(F)c3)ncn2)c1	.	.	.	56
COc1ccc(S(=O)(=O)Nc2ccccn2)cc1C(=O)Nc1ccccc1	/	/	/	.
COc1cccc(CC(=O)OCC(=O)NC(=O)c2ccc(OC(F)F)cc2)c1	/	/	/	.

Assay outcomes (PubChem)
